Screens from PubChem.
ELG1 genotox – inducers of genotoxicity in HEK293T ELG1-luciferase cells; HEK293T ELG1-luciferase reporter, luminescence, 16 h; 1.3% of 330,000 active; Potency, µM (titrated, usually from 46 µM), actives largely listed as activators; note: nearly all actives have a fitted effect of over 60% in size
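Cells (2,000/well) expressing the ELG1-luciferase fusion are dosed by pin tool and kept 16 hr at 37 °C, 5% CO2. Signal comes from ONE-Glo luciferase reagent after 30 min at room temperature.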
ELG1 repair inh – inhibitors of ELG1-dependent DNA repair in HEK293T cells; AID 504467; Potency, µM (series often up to 46.1 µM), hits mostly inhibitors; 2.3% of 330,000 active; HEK293T ELG1-luciferase reporter, luminescence, 16 h; DNA damage induced by 5-fluorouridine; note: nearly all actives have a fitted effect of over 55% in size
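DMSO vehicle served as the neutral condition. Each well held 2,000 cells given 5-fluorouridine plus compound; after 16 hr at 37 °C/5% CO2, ONE-Glo was added and luciferase measured 30 min later.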
SMN2 splice up – SMN2 splice variant enhancement | 2.8% of 210,000 active | HEK293 SMN2-luciferase splicing reporter, luminescence, 30-36 h | AID 1458 | Potency, µM (top dose mostly 46.1 µM), actives largely listed as activators; note: nearly all actives have a fitted effect of over 55% in size
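qHTS luciferase splicing reporter: luminescence rises when SMN2 exon 7 is included in transfected HEK293 cells. Compound exposure lasted 30-36 h at 37C, with 4.5 mM final sodium butyrate as control, followed by a ONE-Glo read.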
NPC1 promoter act – NPC1 promoter activation. Huh7 NPC1 promoter luciferase reporter, 24 h. Potency, µM (top dose mostly 9.22 µM), actives largely listed as activators. 2.4% of 320,000 active. AID 485313; note: nearly all actives have a fitted effect of over 60% in size
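Huh7 reporter cells (NPC1 promoter driving luciferase) are dosed with compound for 24 h at 37 °C, 5% CO2; luciferase detection reagent is then added and luminescence measured after 10 min at ambient temperature.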
Rab9 prom act – Rab9 promoter activation; Huh7 Rab9 promoter-luciferase reporter, luminescence, 24 h; Potency, µM (top dose mostly 9.22 µM), actives largely listed as activators; 2.8% of 320,000 active; note: nearly all actives have a fitted effect of over 60% in size
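Cells were plated at 1500 per well in reduced-serum medium with 10% FBS and left 2 h. Compound in DMSO was then added for 24 h at 37 °C. Reporter signal was read by luminescence after 10 min with luciferase detection reagent.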
FLuc modulator – counter-screen for miR-21 project: firefly luciferase inhibitors or activators; AID 588342; purified FLuc, Km substrates, luminescence inhibition; Potency, µM (highest dose often 57.5 µM), hits mostly inhibitors; 6.9% of 360,000 active; note: nearly all actives have a fitted effect of over 55% in size
Target sequence (P08659 whole entry, looked up): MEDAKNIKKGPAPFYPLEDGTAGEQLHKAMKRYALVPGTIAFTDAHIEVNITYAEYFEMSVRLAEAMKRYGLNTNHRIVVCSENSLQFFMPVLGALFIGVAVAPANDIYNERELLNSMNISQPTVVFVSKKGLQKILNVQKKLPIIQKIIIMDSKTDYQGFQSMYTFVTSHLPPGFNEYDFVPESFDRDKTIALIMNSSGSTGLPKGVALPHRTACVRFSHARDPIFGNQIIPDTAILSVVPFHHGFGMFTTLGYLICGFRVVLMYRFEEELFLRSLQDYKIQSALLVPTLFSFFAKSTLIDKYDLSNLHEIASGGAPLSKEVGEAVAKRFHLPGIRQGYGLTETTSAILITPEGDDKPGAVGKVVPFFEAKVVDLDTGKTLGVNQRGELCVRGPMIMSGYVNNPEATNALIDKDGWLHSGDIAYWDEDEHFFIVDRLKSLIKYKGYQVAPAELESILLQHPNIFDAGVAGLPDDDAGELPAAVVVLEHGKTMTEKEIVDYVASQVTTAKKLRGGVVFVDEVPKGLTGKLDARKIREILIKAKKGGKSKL
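Purified P. pyralis luciferase, 10 nM final, with Km-level 10 uM D-luciferin and 10 uM ATP in 50 mM Tris acetate pH 7.5, 10 mM Mg acetate, 0.01% Tween-20, 0.05% BSA; 6-point qHTS titration about 60 µM downward; luminescence read.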
Hits are given with their value; . = inactive; ? = inconclusive; / = not tested or not shown; [ ] = remark or other dose. Hits are enriched below; roughly 9.2% of the tested compounds scored in any of these assays. Calls come from the whole dose curve; as a rule, active = well fitted curve in the direction sought with a large enough effect; inconclusive = small, poorly fitted or top-dose-only effect, or another doubt; inactive = no such curve, though single readings can be large; an effect the other way counts as inactive or inconclusive.

SMILES	ELG1 genotox	ELG1 repair inh	SMN2 splice up	NPC1 promoter act	Rab9 prom act	FLuc modulator
Cc1ccc(NC(=O)c2ccc3ccccc3n2)nc1	9.2µM	?	3.2µM	2.5µM	3.5µM	1.7µM
O=C(CN1C(=O)c2ccccc2S1(=O)=O)N1CCCCC1	16µM	?	/	?	2.5µM	.
O=C(CCNC(=O)c1ccc(Cl)cc1)NNC(=O)c1ccc(F)cc1	.	.	/	.	.	.
CC(C)N(C(=O)CSc1nnc(NC(=O)c2ccco2)s1)C(C)C	.	.	.	.	.	.
N=c1n(CC(=O)c2cccs2)c2ccccc2n1Cc1ccccc1	.	7.3µM	/	.	.	.
O=C(Nc1cccc(/C=C/c2ccccn2)c1)c1ccc(-n2cncn2)c([N+](=O)[O-])c1	.	9.2µM	/	.	.	24µM
CC(C)OC(=O)Cc1nc2sc(-c3ccccc3)cc2c(=O)[nH]1	?	?	/	?	4.5µM	17µM
CC(=O)c1sc2nc(C)cc(C)c2c1N	.	.	?	.	.	.
O=C1NC[C@@H](c2ccccc2)OC(=O)[C@H](Cc2ccc(F)cc2)C/C=C\C[C@H]1CC(=O)N(CCO)Cc1ccccc1	.	20.6µM	/	/	/	/
O=c1cnc2cnc(Oc3cccc(Cl)c3)nc2n1C1CC1	/	/	.	/	/	/
O=C(O)c1c2c(nc3ccccc13)/C(=C/c1ccc(O)cc1)CCC2	.	.	.	.	.	19µM
CCOC(=O)Cc1nn(Cc2nc(-c3ccc(C#N)cc3)cs2)c(=O)c2ccccc12	.	10µM	/	.	.	.
Cc1ccc(CN2CCc3c(OCC(=O)Nc4cc(C)ccc4C)cccc3C2=O)cc1	.	23µM	.	.	.	.
Cc1ccc(NC(=O)CSc2nn(-c3ccccc3)c(=S)s2)cc1S(=O)(=O)N(C)C	.	23.1µM	.	.	.	.
CC(=O)c1c(C)[nH]c(C(=O)Nc2cccc(S(=O)(=O)N3CCOCC3)c2)c1C	?	?	8.91µM	.	.	.
Cn1c(NCc2ccco2)nc2ccccc21	?	?	?	.	.	?
CN(C)C(=O)/C(=C/c1ccc(-c2cccc([N+](=O)[O-])c2)o1)NC(=O)c1ccccc1	.	?	/	.	.	.
COc1cc(C(=O)Nc2ccc3c(c2)ncn3C)cc(OC)c1OC	?	?	/	.	.	?
CCOC(=O)C1=C(C)NC2=C(C(=O)CC(C)(C)C2)C1c1coc2ccccc2c1=O (stereo not given)	.	.	.	.	.	.
COc1ccccc1N1CCN(C(=O)CSc2nc(-c3ccc(C(C)C)cc3)no2)CC1	/	/	/	/	/	2.13µM
O=c1c2ccccc2oc2nc(-c3ccco3)n(-c3ccccc3)c(=O)c12	.	?	12.6µM	?	?	.
Cc1ccc(C)c(N2CCN(C(=O)Nc3cn(CC(C)C)c(=O)c4ccccc34)CC2)c1	/	/	/	/	/	.
CSc1ccc(/C=C(\C#N)C(=O)NC2CCCCC2)cc1	.	?	.[1.84 µM]	.	.	.
Cc1cc(/C=C2\SC(N)=NC2=O)c(C)n1-c1ccccc1	7.31µM	?	12.6µM	1.41µM	2.82µM	0.379µM
CCCNC(=O)c1cnc2sc(N3CCCCCC3)nn2c1=O	/	/	/	/	/	.
SMILES	ELG1 genotox	ELG1 repair inh	SMN2 splice up	NPC1 promoter act	Rab9 prom act	FLuc modulator
O=C(Cc1nc2ccccc2[nH]1)c1ccc([N+](=O)[O-])cc1	?	?	/	3.16µM	?	15.1µM
Cc1ccc(C(=O)N2CCN(c3cc4c(cc3[N+](=O)[O-])n(C)c(=O)n4C)CC2)cc1	.	.	.	.	.	.
COc1ccccc1Nc1nc(N)nc(CSC(=S)N2CCCCC2)n1	.	?	/	.	.	17µM
Cc1oc2c(C)c3oc(=O)c(CC(=O)N[C@@H](CCCNC(N)=O)C(=O)O)c(C)c3cc2c1C	.	.	/	.	.	?
CCOC(=O)C1CCCN(C(=O)c2ccc3oc(CCc4ccccc4)nc3c2)C1 (stereo not given)	.	?	/	?	.	13.5µM
Cc1ccn2cc(C(=O)NCc3ccco3)nc2c1	.	?	.	.	.	.
COc1ccccc1S(=O)(=O)Cc1ccc(C(=O)N2CCOCC2)o1	.	.	?	.	.	.
CC1(C)NC(=O)N(CC(=O)OCC(=O)c2ccc(Br)s2)C1=O	.	.	/	/	/	/
O=C(NC(=S)Nc1ccccc1Cl)c1ccco1	.	?	/	?	?	9.5µM
CCc1cc2cc(C(=O)Nc3ccccc3F)sc2s1	1.2µM	?	?	2.2µM	1.8µM	0.76µM
O=C(Cn1cnc2ccccc2c1=O)Nc1ccc2c(c1)OCO2	?	?	?	.	?	19µM
CC(C)(C)C(=O)/C=C(\N)c1ccccn1	.	?	.	.	.	.
O=C(NCCCN1CCCC1=O)c1cc(-c2ccc(F)cc2)nc2ccccc12	.	18µM	/	/	/	/
CCOC(=O)Cn1nc(NC(=O)c2ccc3c(c2)OCO3)cc1C	.	.	/	.	.	?
Cc1cc(-c2nnc(SCC(=O)Nc3ccccc3Cl)n2C)no1	.	?	/	.	.	.
Cc1ccc(C(=O)N2CCN(c3ncccn3)CC2)cc1	.	.	/	.	.	.
CSc1ccc(/C=N/NC(=O)c2cccc(O)c2)cc1	?	?	?	?	3.5µM	4.3µM
Cc1nc(C(=O)NCCC(C)C)sc1C1(C)CC(c2ccccc2)=NO1 (stereo not given)	.	13µM	/	.	.	.
COc1ccc(Cn2ccc3nc(C)c(C(=O)N4CCN(c5ccccc5)CC4)cc3c2=O)cc1	/	/	/	/	/	.
Cc1cc(C)n(-c2nc(SCCN(C)C)c3c4c(sc3n2)COC(C)(C)C4)n1	.	18µM	.	.	.	.
O=C(CSc1ncnc2[nH]ncc12)Nc1cccc(Oc2ccccc2)c1	.	.	.	.	.	.
NCCCCCC(=O)Nc1ccncc1	.	.	/	.	.	.
Cc1cc(C)cc(NC(=O)Nc2ccc(N3CCCCC3)cc2)c1	?	?	/	3.55µM	3.98µM	2.69µM
Cc1noc(C)c1COC(=O)c1cccc(S(=O)(=O)N2CCOCC2)c1	.	.	/	.	.	.
CC(C)Cc1ccc(/C=C/C(=O)NC2CC2)cc1	16.4µM	?	?	?	3.55µM	4.78µM
SMILES	ELG1 genotox	ELG1 repair inh	SMN2 splice up	NPC1 promoter act	Rab9 prom act	FLuc modulator
O=C(COC(=O)c1ccccc1Cc1ccccc1)Nc1ccc(SC(F)F)cc1	?	?	/	?	2.8µM	6µM
CN(C)c1ccc(C2Nc3ccccc3C(=O)N2CCCN2CCOCC2)cc1 (stereo not given)	.	?	/	.	.	4.78µM
O=C(Nc1cccs1)Nc1cccnc1Cl	.	?	/	.	.	?
Cc1cccc(/C=N/NC(=O)c2ccc(F)cc2)n1	.	?	/	.	.	12µM
CCS(=O)(=O)c1ccc(O)c(NC(=O)Nc2ccccc2OC)c1	.	.	/	.	.	?
O=C(Cc1n[nH]c(=O)c2ccccc12)OCC(=O)c1ccc(F)cc1	.	.	/	.	.	.
N#CCCN1CCCc2cc(N=Nc3ccc(C(F)(F)F)cc3)ccc21	.	?	/	?	?	13.5µM
CN1CCN(C(=O)c2ccc3c(c2)N(Cc2ccc(C(F)(F)F)cc2)C(=O)c2ccccc2S3)CC1	/	/	.	/	/	.
CCCC1=NN2C(=N)/C(=C\c3cc(C)n(Cc4ccccc4)c3C)C(=O)N=C2S1	.	.	/	.	.	?
